# According to PubChem BioAssay (EPA / NIEHS):
# Inconclusive results are not listed. Activity calls are given as the source filed them. The calls were made as follows: active = hit-call score of the fitted dose curve at least 0.9, where 1 is the maximum; inconclusive = response in the unintended direction; inactive = score below 0.9.
# Columns and labels:
# [1] = target: human MAP Kinase-Activated Protein Kinase 2 (MAPKAPK2), MAPKAPK2 (gene 9261) (UniProt P49137); assay: NVS_ENZ_hMAPKAPK2: NovaScreen (NVS) Enzymatic Assay for human MAP Kinase-Activated Protein Kinase 2 (MAPKAPK2) (AID 2283178)
# Procedure, shortened: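 Chemicals screened in duplicate at 25 uM, then to 50 uM top concentration in concentration-response, against recombinant human MAPKAPK2; substrate conversion read 1 hr post-dosing by fluorescence after electrophoretic mobility-shift separation, loss-of-signal relative to DMSO.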
# [2] = target: human Janus Kinase 2 (Jak2), JAK2 (gene 3717) (UniProt O60674); assay: NVS_ENZ_hJak2: NovaScreen (NVS) Enzymatic Assay for human Janus Kinase 2 (Jak2) (AID 2283169)
# Procedure, shortened: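 Single-point duplicate screen at 25 uM, with hits run in concentration series to a 50 uM top dose. Substrate-product separation by mobility shift with fluorescence detection, 1 h post-dosing; DMSO baseline.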
# [3] = target: human FYN Proto-Oncogene, Src family Tyrosine Kinase (Fyn), FYN (gene 2534) (UniProt P06241); assay: NVS_ENZ_hFyn: NovaScreen (NVS) Enzymatic Assay for human FYN Proto-Oncogene, Src family Tyrosine Kinase (Fyn) (AID 2283161)
# Procedure, shortened: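 Cell-free kinase activity read by fluorescence after mobility-shift separation of substrate and product, 1 h post-dose. Initial single concentration 25 uM in duplicate, then concentration-response follow-up; DMSO baseline.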
# [4] = target: Glycogen synthase kinase-3 beta (Homo sapiens) (UniProt P49841); assay: NVS_ENZ_hGSK3b: NovaScreen (NVS) Enzymatic Assay for human Glycogen Synthase Kinase-3 beta (GSK3b) (AID 2283165)
# Procedure, shortened: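 Recombinant enzyme with specific fluorescent substrate, 1 h, product separated by electrophoretic mobility shift. Primary duplicate screen at 25 uM; actives (e.g. 30% inhibition) followed in singleton concentration-response to 50 uM. Signal loss fitted versus DMSO.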
# [5] = target: human c-Jun N-terminal Kinases (JNK2), MAPK9 (gene 5601) (UniProt P45984); assay: NVS_ENZ_hJNK2: NovaScreen (NVS) Enzymatic Assay for human c-Jun N-terminal Kinases (JNK2) (AID 2283171)
# Protocol: NVS_ENZ_hJNK2 is a biochemical, single-readout assay that uses extracted gene-proteins in a cell-free assay. Measurements were taken 1 hour after chemical dosing in a 384-well plate.NVS_ENZ_hJNK2 is one of one assay component(s) measured or calculated from the NVS_ENZ_hJNK2 assay. It is designed to make measurements of enzyme activity, a form of enzyme reporter, as detected with fluorescence intensity signals by Fluorescence and electrophoretic mobility shift technology.Data from the assay component NVS_ENZ_hJNK2 was analyzed into 1 assay endpoint. This assay endpoint, NVS_ENZ_hJNK2, was analyzed in the positive analysis fitting direction relative to DMSO as the negative control and baseline of activity. Using a type of enzyme reporter, loss-of-signal activity can be used to understand changes in the enzymatic activity as they relate to the gene MAPK9. Furthermore, this assay endpoint can be referred to as a primary readout, because this assay has produced multiple assay endpoints where this one serves a enzymatic activity function. To generalize the intended target to other relatable targets, this assay endpoint is annotated to the kinase intended target family, where the subfamily is serine/threonine kinase. […]
# [6] = target: Mitogen-activated protein kinase 3 (Homo sapiens) (UniProt P27361); assay: NVS_ENZ_hMAPK3: NovaScreen (NVS) Enzymatic Assay for human Mitogen-Activated Protein Kinase 3 (MAPK 3) (AID 2283177)
# Procedure, shortened: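 Chemicals were first tested in duplicate at 25 uM, with hits re-run as concentration series (max 50 uM). Recombinant enzyme activity, measured 1 h post-dose in a cell-free format, was read by fluorescence/mobility shift relative to DMSO.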
# [7] = target: human LYN Proto-Oncogene, Src family Tyrosine Kinase (LynA), LYN (gene 4067) (UniProt P07948); assay: NVS_ENZ_hLynA: NovaScreen (NVS) Enzymatic Assay for human LYN Proto-Oncogene, Src family Tyrosine Kinase (LynA) (AID 2283173)
# Procedure, shortened: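 Recombinant kinase with fluorescent substrate; product separated from substrate by electrophoretic mobility shift and read 1 h after dosing. Duplicate screen at 25 uM, then concentration-response up to 50 uM; activity scored as signal loss against DMSO.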
# [8] = target: Collagenase 3 (Homo sapiens) (UniProt P45452); assay: NVS_ENZ_hMMP13: NovaScreen (NVS) Enzymatic Assay for human Matrix Metalloproteinase-13 (MMP13) (AID 2283182)
# Protocol: NVS_ENZ_hMMP13 is a biochemical, single-readout assay that uses extracted gene-proteins in a cell-free assay. Measurements were taken 1 hour after chemical dosing in a 96-well plate.NVS_ENZ_hMMP13 is one of one assay component(s) measured or calculated from the NVS_ENZ_hMMP13 assay. It is designed to make measurements of enzyme activity, a form of enzyme reporter, as detected with fluorescence intensity signals by Fluorescence technology.Data from the assay component NVS_ENZ_hMMP13 was analyzed into 1 assay endpoint. This assay endpoint, NVS_ENZ_hMMP13, was analyzed in the positive analysis fitting direction relative to DMSO as the negative control and baseline of activity. Using a type of enzyme reporter, loss-of-signal activity can be used to understand changes in the enzymatic activity as they relate to the gene MMP13. Furthermore, this assay endpoint can be referred to as a primary readout, because this assay has produced multiple assay endpoints where this one serves a enzymatic activity function. To generalize the intended target to other relatable targets, this assay endpoint is annotated to the protease intended target family, where the subfamily is matrix metalloproteinase.
# Binding assays used specific radioligands (tritiated, iodinated) with non-radioactive competitive displacement ligands in agonist or antagonist protocols (as indicated) and various reference compounds and inhibitors to titrate specific binding to receptors and transporters. Most enzyme assays (CYPs, kinases, phosphatases, proteases, HDACs) used recombinant protein and specific substrates (fluorescence mostly, some colorimetric and radioactive) and inhibitors, followed by a biochemical separation of substrate and product. All assays for the biochemical HTS were initially run in duplicate at a single concentration (10 uM for CYP450 assays and 25 uM for all others). Assay-chemical combinations meeting a pre-defined threshold (e.g., 30% inhibition and other criteria defined below) were then run in singleton concentration-response format with maximum concentration of 20 uM for CYPs and 50 uM for all others. Each assay was run with positive and negative controls, and concurrent controls on every plate. The follow-up (secondary) screen tested active chemical-pairs in concentration series, as well as a few additional assays not tested in the primary screen, some selected negative inactives, and several cases re-run in the concentration series for confirmatory purposes.
# [9] = target: Histone deacetylase 3 (Homo sapiens) (UniProt O15379); assay: NVS_ENZ_hHDAC3: NovaScreen (NVS) Enzymatic Assay for human Histone Deacetylase 3 (HDAC3) (AID 2283163)
# Procedure, shortened: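 Cell-free enzyme format: loss of fluorescent product after mobility-shift separation, 1 h incubation, recombinant human HDAC3. Single 25 uM duplicate screen first, then concentration series to a 50 uM top for hits; DMSO as baseline.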
# [10] = target: human Insulin Receptor (InsR), INSR (gene 3643) (UniProt P06213); assay: NVS_ENZ_hInsR: NovaScreen (NVS) Enzymatic Assay for human Insulin Receptor (InsR) (AID 2283168)
# Procedure, shortened: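 Cell-free enzyme assay read 1 h post-dose by fluorescence after substrate/product mobility-shift separation. Duplicate 25 uM primary screen, then singleton concentration-response up to 50 uM for compounds passing threshold; loss of signal vs DMSO.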
# Sequence of Histone deacetylase 3 (Homo sapiens) (O15379 whole entry, looked up): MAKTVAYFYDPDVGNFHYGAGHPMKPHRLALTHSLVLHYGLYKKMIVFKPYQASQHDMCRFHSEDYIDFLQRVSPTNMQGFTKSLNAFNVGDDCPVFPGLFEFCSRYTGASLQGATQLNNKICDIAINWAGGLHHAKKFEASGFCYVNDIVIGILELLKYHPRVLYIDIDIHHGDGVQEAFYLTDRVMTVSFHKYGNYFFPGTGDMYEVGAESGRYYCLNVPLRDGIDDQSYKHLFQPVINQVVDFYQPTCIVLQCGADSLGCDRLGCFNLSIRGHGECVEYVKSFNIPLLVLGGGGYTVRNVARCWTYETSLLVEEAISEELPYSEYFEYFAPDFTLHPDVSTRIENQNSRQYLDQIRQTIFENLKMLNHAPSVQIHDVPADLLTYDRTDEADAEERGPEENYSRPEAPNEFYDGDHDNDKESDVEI
# Sequence of human FYN Proto-Oncogene, Src family Tyrosine Kinase (Fyn), FYN (gene 2534) (P06241 whole entry, looked up): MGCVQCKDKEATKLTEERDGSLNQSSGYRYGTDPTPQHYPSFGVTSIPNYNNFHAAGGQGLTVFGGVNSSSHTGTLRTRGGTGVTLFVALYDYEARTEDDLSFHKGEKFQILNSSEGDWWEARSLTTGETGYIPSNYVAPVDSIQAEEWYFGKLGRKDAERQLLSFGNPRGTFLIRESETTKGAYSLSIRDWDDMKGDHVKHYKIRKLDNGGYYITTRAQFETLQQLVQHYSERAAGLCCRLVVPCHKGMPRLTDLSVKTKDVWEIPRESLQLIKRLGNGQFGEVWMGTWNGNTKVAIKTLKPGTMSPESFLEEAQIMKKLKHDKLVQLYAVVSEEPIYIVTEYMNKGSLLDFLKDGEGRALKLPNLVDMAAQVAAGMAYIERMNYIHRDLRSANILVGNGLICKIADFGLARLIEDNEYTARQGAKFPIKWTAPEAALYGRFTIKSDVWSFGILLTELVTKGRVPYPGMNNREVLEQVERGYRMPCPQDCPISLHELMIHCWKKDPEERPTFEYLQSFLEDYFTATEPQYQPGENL
# Sequence of Glycogen synthase kinase-3 beta (Homo sapiens) (P49841 whole entry, looked up): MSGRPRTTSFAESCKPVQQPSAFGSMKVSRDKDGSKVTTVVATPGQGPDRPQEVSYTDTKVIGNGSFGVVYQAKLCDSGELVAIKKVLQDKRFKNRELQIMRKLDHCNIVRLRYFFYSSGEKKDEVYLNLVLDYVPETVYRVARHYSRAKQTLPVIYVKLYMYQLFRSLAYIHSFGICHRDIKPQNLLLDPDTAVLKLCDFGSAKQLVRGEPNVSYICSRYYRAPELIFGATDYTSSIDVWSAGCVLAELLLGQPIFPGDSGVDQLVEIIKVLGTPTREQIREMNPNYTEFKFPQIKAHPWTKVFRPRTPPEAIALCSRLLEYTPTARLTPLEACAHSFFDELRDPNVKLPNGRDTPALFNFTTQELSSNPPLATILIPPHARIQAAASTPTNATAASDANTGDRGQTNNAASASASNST
# Sequence of human Janus Kinase 2 (Jak2), JAK2 (gene 3717) (O60674 whole entry, looked up): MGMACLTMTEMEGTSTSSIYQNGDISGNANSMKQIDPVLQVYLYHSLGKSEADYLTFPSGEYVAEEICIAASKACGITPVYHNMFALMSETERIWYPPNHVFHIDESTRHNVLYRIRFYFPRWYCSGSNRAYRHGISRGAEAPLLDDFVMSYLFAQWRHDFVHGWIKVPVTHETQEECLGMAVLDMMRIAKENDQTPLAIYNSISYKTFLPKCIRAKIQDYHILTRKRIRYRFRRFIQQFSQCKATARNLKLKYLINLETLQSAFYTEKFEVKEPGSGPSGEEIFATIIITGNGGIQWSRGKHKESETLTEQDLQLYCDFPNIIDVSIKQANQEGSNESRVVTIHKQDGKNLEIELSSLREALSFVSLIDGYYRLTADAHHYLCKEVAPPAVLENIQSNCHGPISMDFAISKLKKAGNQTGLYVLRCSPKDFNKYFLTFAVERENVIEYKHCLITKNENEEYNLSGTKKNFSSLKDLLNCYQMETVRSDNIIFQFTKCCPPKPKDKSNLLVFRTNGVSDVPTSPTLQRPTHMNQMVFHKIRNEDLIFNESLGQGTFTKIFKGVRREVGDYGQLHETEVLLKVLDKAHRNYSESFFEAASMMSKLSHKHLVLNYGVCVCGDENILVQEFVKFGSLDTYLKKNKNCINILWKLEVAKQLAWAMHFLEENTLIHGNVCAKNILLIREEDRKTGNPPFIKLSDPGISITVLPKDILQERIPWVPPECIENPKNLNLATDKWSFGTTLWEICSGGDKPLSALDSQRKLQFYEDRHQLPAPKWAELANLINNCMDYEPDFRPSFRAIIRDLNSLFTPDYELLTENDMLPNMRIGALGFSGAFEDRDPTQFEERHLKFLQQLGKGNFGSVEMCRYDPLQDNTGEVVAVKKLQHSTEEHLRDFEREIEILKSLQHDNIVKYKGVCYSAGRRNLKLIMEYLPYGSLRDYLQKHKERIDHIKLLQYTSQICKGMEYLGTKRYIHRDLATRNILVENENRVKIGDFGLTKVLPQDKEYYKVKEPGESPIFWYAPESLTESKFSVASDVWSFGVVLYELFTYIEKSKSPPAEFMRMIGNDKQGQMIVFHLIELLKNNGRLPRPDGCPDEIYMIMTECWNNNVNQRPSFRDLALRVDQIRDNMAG
# Sequence of human MAP Kinase-Activated Protein Kinase 2 (MAPKAPK2), MAPKAPK2 (gene 9261) (P49137 whole entry, looked up): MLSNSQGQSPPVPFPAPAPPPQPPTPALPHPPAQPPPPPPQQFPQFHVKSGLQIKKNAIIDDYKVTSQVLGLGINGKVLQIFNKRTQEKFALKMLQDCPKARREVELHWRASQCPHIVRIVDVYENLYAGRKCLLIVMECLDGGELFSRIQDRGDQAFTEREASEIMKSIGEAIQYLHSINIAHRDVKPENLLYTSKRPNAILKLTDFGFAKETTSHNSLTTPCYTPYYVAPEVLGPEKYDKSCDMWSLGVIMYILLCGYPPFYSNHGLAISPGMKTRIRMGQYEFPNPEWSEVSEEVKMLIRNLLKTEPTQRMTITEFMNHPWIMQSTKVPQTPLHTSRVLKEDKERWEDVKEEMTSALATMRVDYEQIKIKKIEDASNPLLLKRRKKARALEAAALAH
# Sequence of Mitogen-activated protein kinase 3 (Homo sapiens) (P27361 whole entry, looked up): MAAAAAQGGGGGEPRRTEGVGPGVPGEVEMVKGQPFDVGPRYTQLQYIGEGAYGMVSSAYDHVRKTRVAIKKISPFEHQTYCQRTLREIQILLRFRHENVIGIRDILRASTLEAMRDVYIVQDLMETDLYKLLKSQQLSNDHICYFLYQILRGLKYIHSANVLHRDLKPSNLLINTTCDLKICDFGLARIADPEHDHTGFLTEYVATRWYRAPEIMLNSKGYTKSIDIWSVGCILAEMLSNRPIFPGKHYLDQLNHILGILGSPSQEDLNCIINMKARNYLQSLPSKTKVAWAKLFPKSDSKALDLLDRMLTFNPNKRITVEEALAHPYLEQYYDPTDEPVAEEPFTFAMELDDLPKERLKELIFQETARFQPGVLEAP
# Sequence of human c-Jun N-terminal Kinases (JNK2), MAPK9 (gene 5601) (P45984 whole entry, looked up): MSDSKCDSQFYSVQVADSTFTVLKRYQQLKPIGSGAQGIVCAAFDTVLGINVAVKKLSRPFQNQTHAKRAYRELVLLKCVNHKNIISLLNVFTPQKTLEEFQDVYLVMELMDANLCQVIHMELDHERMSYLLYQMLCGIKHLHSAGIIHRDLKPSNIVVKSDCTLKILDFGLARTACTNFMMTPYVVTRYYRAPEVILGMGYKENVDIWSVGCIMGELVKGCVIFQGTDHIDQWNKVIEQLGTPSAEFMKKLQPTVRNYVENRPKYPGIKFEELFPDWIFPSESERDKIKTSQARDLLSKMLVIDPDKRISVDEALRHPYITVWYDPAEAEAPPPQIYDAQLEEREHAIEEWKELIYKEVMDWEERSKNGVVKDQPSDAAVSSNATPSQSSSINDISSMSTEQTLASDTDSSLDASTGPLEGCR
# Sequence of human LYN Proto-Oncogene, Src family Tyrosine Kinase (LynA), LYN (gene 4067) (P07948 whole entry, looked up): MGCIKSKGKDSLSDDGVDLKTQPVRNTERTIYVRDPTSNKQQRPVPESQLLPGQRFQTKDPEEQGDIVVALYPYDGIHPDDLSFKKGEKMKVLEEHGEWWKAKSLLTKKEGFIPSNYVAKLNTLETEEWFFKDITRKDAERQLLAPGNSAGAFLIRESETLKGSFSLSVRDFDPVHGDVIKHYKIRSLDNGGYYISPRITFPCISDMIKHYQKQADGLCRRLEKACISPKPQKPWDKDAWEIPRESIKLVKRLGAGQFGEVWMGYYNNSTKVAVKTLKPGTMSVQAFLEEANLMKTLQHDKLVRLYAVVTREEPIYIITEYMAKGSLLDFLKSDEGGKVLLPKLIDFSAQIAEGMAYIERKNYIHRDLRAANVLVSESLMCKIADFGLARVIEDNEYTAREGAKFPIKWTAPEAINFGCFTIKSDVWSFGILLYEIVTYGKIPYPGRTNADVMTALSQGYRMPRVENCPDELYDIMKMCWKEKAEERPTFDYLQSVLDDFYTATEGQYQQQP
smiles,measurement,setting,value
c1ccc2c(c1)-c1cccc3c1c-2cc1ccccc13,outcome,[1],inactive
CCc1ccc(O)c(C(C)(C)C)c1,outcome,[2],inactive
CCCC(CCC)C(=O)O,outcome,[3],inactive
same,outcome,[4],inactive
same,outcome,[5],inactive
same,outcome,[6],inactive
O=C(O)c1ccc2c(c1)nc(C(=O)NC1CCN(C3CC3)CC1)n2Cc1cc(-c2ccc(Cl)s2)on1,outcome,[4],inactive
same,outcome,[2],inactive
same,outcome,[6],inactive
O=C(NO)C1(NS(=O)(=O)c2ccc(Oc3ccc(F)cc3)cc2)CCOCC1,outcome,[3],inactive
same,outcome,[4],inactive
same,outcome,[2],inactive
same,outcome,[7],inactive
same,outcome,[1],inactive
same,AC50,[8],0.00244 µM (active)
c1ccc2cc3ccccc3cc2c1,outcome,[1],inactive
COCc1nnc(-c2ccc[n+]([O-])c2)n1-c1c(Cl)c(Cl)cc2[nH]c(=O)c(=O)[nH]c12,AC50,[8],21.5 µM (active)
OCc1ccccc1,outcome,[4],inactive
NNC(=O)c1ccncc1,outcome,[1],inactive
CCCCC(CC)C(=O)OCCOCCOCCOC(=O)C(CC)CCCC (stereo unspecified),outcome,[1],inactive
Cn1c(=O)c2[nH]cnc2n(C)c1=O,outcome,[1],inactive
OC(CCl)CCl,outcome,[1],inactive
OC[C@H]1O[C@@H]2O[C@H]3[C@H](O)[C@@H](O)[C@@H](O[C@H]4[C@H](O)[C@@H](O)[C@@H](O[C@H]5[C@H](O)[C@@H](O)[C@@H](O[C@H]6[C@H](O)[C@@H](O)[C@@H](O[C@H]7[C@H](O)[C@@H](O)[C@@H](O[C@H]1[C@H](O)[C@H]2O)O[C@@H]7CO)O[C@@H]6CO)O[C@@H]5CO)O[C@@H]4CO)O[C@@H]3CO,outcome,[4],inactive
C[C@]12C=CC(=O)C=C1CC[C@H]1[C@@H]3C[C@@H](O)[C@](O)(C(=O)CO)[C@@]3(C)C[C@H](O)[C@@]12F,outcome,[4],inactive
O=C(O)c1cccc(C[C@@H]2COc3ccc(OCc4nc5cc(F)ccc5s4)cc3[C@@H]2O)c1,outcome,[4],inactive
c1ccc2ncccc2c1,outcome,[1],inactive
CCCCCCCC1CCC(=O)O1 (stereo unspecified),outcome,[4],inactive
O=c1[nH]cnc2c1ncn2[C@H]1CC[C@@H](CO)O1,outcome,[9],inactive
same,outcome,[4],inactive
same,outcome,[6],inactive
CCCCCCCC/C=C\CCCCCCCC(=O)OC[C@@H](O)[C@H]1OC[C@H](O)[C@H]1O,outcome,[3],inactive
same,outcome,[4],inactive
same,outcome,[6],inactive
CC[C@H](C)C(=O)O[C@H]1C[C@H](O)C=C2C=C[C@H](C)[C@H](CC[C@@H](O)C[C@@H](O)CC(=O)O)[C@H]21,outcome,[6],inactive
c1ccc(C(O[C@@H]2CCCN(CCc3ccc4c(c3)OCO4)C2)c2ccccc2)cc1,outcome,[4],inactive
Cc1ncc([C@@H](CCCCCCc2ccc3c(n2)NCCC3)CC(=O)O)cn1,outcome,[4],inactive
same,outcome,[1],inactive
NC(=O)NN=Cc1ccc([N+](=O)[O-])o1,AC50,[9],1.26 µM (active)
same,outcome,[4],inactive
COc1cc2c(c(OC)c1OC)-c1ccc(OC)c(=O)cc1[C@@H](NC(C)=O)CC2,outcome,[9],inactive
same,AC50,[8],25.7 µM (active)
O=S(=O)(O)c1ccc(N=Nc2c(O)ccc3cc(S(=O)(=O)O)ccc23)cc1,AC50,[8],14.8 µM (active)
CCCOc1ccc(S(=O)(=O)N2CCN(CC)CC2)cc1-c1nc2c(CC)n(Cc3ccccn3)nc2c(=O)[nH]1,outcome,[10],inactive
OC(Cn1cncn1)(Cn1cncn1)c1ccc(F)cc1F,outcome,[2],inactive
OCCNCCO,outcome,[4],inactive
Cc1nc(-c2ccccn2)ncc1C(=O)Nn1cc(C)c2cc(F)ccc21,outcome,[9],inactive
